Laboratory results reported in PubChem BioAssay (NCI).
About 79,000 compounds went through this panel and 15% of them were active in at least one assay; those are over-represented in the sample as a whole. Calls of active or inactive are those of the source. No stated cut-off is given here; in the data, active means growth inhibition above about 70%; inactive means the rest.

Key:
[1] = NCI Yeast Anticancer Drug Screen. Data for the rad50 strain (AID 155);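 further: 0% = growth of vehicle-only cultures of the same strain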; conditions: S. cerevisiae rad50 strain growth inhibition; at 50.0 µM; stronger effect = higher value
Summary of the method: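 Relative growth inhibition (compound vs vehicle) was measured in yeast with a defined repair-gene alteration.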

[2] = NCI Yeast Anticancer Drug Screen. Data for the mec2-1 strain (AID 157); conditions: S. cerevisiae mec2-1 strain, at 50.0 µM, stronger effect = higher value
Summary of the method: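 Compounds were applied to mec2-1 yeast cells. Their growth was then compared with that of vehicle-treated cultures to give growth inhibition.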

[3] = NCI Yeast Anticancer Drug Screen. Data for the sgs1 mgt1 strain (AID 161);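 further: 0% = growth of cultures given vehicle only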; conditions: S. cerevisiae sgs1 mgt1 strain, at 50.0 µM, stronger effect = higher value
Summary of the method: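 Yeast cells carrying a defined DNA-repair defect were exposed to test compounds. Growth inhibition was measured relative to vehicle-treated controls.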

[4] = NCI Yeast Anticancer Drug Screen. Data for the cln2 rad14 strain (AID 165);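 further: 0% = growth equal to vehicle treated cultures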; conditions: S. cerevisiae cln2 rad14 strain, at 50.0 µM, stronger effect = higher value
Summary of the method: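 Strain: cln2 rad14 yeast, altered in cell cycle control and DNA damage repair. Read-out: growth inhibition vs vehicle.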

[5] = NCI Yeast Anticancer Drug Screen. Data for the bub3 strain (AID 167); conditions: S. cerevisiae bub3 mutant strain, at 50.0 µM, stronger effect = higher value
Summary of the method: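 Screening used yeast with an engineered genetic alteration affecting cell cycle control. Compound-exposed cultures were compared with vehicle cultures, and reduced growth was taken as inhibition.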

[6] = NCI Yeast Anticancer Drug Screen. Data for the mlh1 rad18 strain (AID 175); conditions: S. cerevisiae mlh1 rad18 strain growth inhibition; at 50.0 µM; stronger effect = higher value
Summary of the method: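 A repair-deficient yeast strain is exposed to test compound, and growth is scored relative to vehicle-treated controls.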

Measured: growth inhibition

CC(C)CCCC(C)C1CCC2(C)C3=C(CCC12C)C1(C)Cc2nonc2C(C)(C)C1CC3 (stereo not given)
inactive: [1] 20.9% | [2] 3.35% | [3] 3.3% | [4] 14.9% | [5] 0.55% | [6] 11.3%

Cn1c(=O)c2[nH]c(/N=N/N3CCN(CCO)CC3)nc2n(C)c1=O
inactive: [1] 20.1% | [2] -14.8% | [3] 6.95% | [4] -34% | [5] -45.6% | [6] 9.35%

O=c1c2ccccc2oc2cc([N+](=O)[O-])cc([N+](=O)[O-])c12
inactive: [1] -15.9% | [2] -16.2% | [3] -14.4% | [4] 38.4% | [5] 0.9% | [6] -60.6%

CCCC1OCC(CC)C(CCC)O1 (stereo not given)
inactive: [1] 25.5% | [2] 4.95% | [3] 6.25% | [4] -37% | [5] 7.4% | [6] 2.7%

COc1ccccc1NC(=O)C(CC(C(=O)Nc1ccccc1OC)/C(C)=N/NC(=O)c1ccccc1O)/C(C)=N/NC(=O)c1ccccc1O (stereo not given)
inactive: [1] -27.8% | [2] -14.2% | [3] -28.2% | [4] 21.9% | [5] -3.55% | [6] -9.1%

CCCCCC/C(C)=C/CCC(C)=O
inactive: [1] 12.4% | [2] 4.15% | [3] 14.8% | [4] 11.3% | [5] 4.7% | [6] -0.25%

O=C(Nc1cc(Br)c2cccc3c2c1CC3)c1ccccc1
inactive: [1] 6.35% | [2] 10.9% | [3] 1.45% | [4] -5.25% | [5] 14.3% | [6] -0.95%

Cc1ccc(S(=O)(=O)NCCCN(CCCNS(=O)(=O)c2ccc(C)cc2)S(=O)(=O)c2ccc(C)cc2)cc1
inactive: [1] -8.25% | [2] -10.8% | [3] -5.1% | [4] -70.5% | [5] -19.4% | [6] -12.2%

Cc1ccc(N2[C@H]3CCCN3c3ccc(C)cc3[C@@H]2C(F)(F)F)cc1
inactive: [1] 16.3% | [2] 0.8% | [3] 29.5% | [4] -2.25% | [5] -15.5% | [6] 2%

COC(=O)C1=C(C(=O)OC)C2C=CC1C1C(Cl)=C(Cl)C21 (stereo not given)
inactive: [1] -12% | [2] -0.95% | [3] -10.7% | [4] 21.2% | [5] 33.6% | [6] -34%

OC(CCN1CC2CCC(CC2)C1)(Cc1ccccc1)c1ccc(F)cc1 (stereo not given)
inactive: [1] -3.8% | [2] -7.9% | [3] 23.1% | [4] -5.15% | [5] 22.6% | [6] -7.25%

CCC1C(OC)=CC2(CC)CC1(OC)OC2=O (stereo not given)
inactive: [1] -4.75% | [2] -0.3% | [3] -1.2% | [4] -2.45% | [5] 7.45% | [6] -3.35%

Cc1ccc(SS(=O)(=O)c2ccc([N+](=O)[O-])cc2)cc1
inactive: [1] 13.9% | [2] 12.4% | [3] 9.3% | [4] -29.4% | [5] -5.45% | [6] 16.6%

CC(C)N1CN(C(C(=O)N[C@@H]2C(=O)N3C2SC(C)(C)C3C(=O)O)c2ccccc2)CSC1=S (stereo not given in full)
inactive: [1] 48.8% | [2] -15.4% | [3] 3.85% | [4] -7.95% | [5] -9.85% | [6] -11.2%

COc1ccc(C2C(Cl)C(=O)N2NC(=O)c2ccc(NC(C)=O)cc2)cc1 (stereo not given)
inactive: [1] -47.9% | [2] -20.8% | [3] -49.9% | [4] -9.35% | [5] -50% | [6] -54%

COc1cc(OC)c(C(=O)/C=C/c2ccncc2)cc1C(=O)O
inactive: [1] 10.1% | [2] -14.6% | [3] 16.2% | [4] 13.3% | [5] 19.6% | [6] -5.85%

CCCCCCCCCCC/C(C)=N/Nc1ccc([N+](=O)[O-])cc1[N+](=O)[O-]
inactive: [1] 5.65% | [2] -5.15% | [3] 2.15% | [4] 11.8% | [5] -0.2% | [6] -13%

Cc1ccccc1NC(=O)C(C)C
inactive: [1] 28.8% | [2] -5.7% | [3] 4.35% | [4] 11.3% | [5] 15.2% | [6] 7.2%

CN1N=C(N)c2cn(C3OC(COP(=O)(O)O)C(O)C3O)c3ncnc1c23 (stereo not given)
inactive: [1] -16.2% | [2] 1.2% | [3] 4.7% | [4] -22.8% | [5] 11.3% | [6] -9.05%

OCC1OC(c2scc3c(=S)nc[nH]c23)C(O)C1O (stereo not given)
inactive: [1] -5.9% | [2] -13.7% | [3] -9.45% | [4] 19.6% | [5] 12.6% | [6] -11.2%

NC(N)=N/N=C1/C(=O)N(C2CCCCCC2)C(=O)C1C(=O)NC1CCCCCC1 (stereo not given)
inactive: [1] 35.8% | [2] 5.3% | [3] 14.9% | [4] 23.9% | [5] 6.4% | [6] 28.1%

N#CCCc1ccnc2ccccc12
inactive: [1] 1.7% | [2] -6.4% | [3] 1.25% | [4] -43% | [5] -3.8% | [6] -14.8%

CC(C)C(/C=C/c1ccc(Br)cc1)=N\NC(N)=O
inactive: [1] -14.1% | [2] -29.2% | [3] -40.8% | [4] -13.9% | [5] -18.1% | [6] -18.9%

O=C(OCc1ccccc1C1CSCSC1)c1cc(C(=O)OCc2ccccc2C2CSCSC2)c(C(=O)OCc2ccccc2C2CSCSC2)cc1C(=O)OCc1ccccc1C1CSCSC1
inactive: [1] 5.3% | [2] -17.7% | [3] -10.6% | [4] 1.65% | [5] 6.1% | [6] -8.8%

CN(C)c1ccccc1C1CCCCCC1O (stereo not given)
inactive: [1] 15.8% | [2] 6.1% | [3] 17.9% | [4] 20.1% | [5] -22.3% | [6] 8.95%

CCn1c2ccccc2c2cc(N)c(N=Nc3ccc(-c4ccc(N)c(OC)c4)cc3OC)cc21
inactive: [1] 31.4% | [2] 0.65% | [3] 27.6% | [4] 28.8% | [5] -4% | [6] 29.8%

NS(=O)(=O)c1ccc(N=Nc2c[nH]c(=O)c(O)c2)cc1
inactive: [1] 3.45% | [2] 4.95% | [3] -9.55% | [4] -37.4% | [5] -60.4% | [6] 2.3%

CCOc1ccc2nc(/C=C/c3ccccc3)ccc2c1
inactive: [1] 13.9% | [2] -3.65% | [3] 13.8% | [4] -3.75% | [5] 9.85% | [6] 14.8%

Cc1ccc(SCC(CF)OCn2cc(F)c(=O)[nH]c2=O)cc1 (stereo not given)
inactive: [1] -7.85% | [2] -13% | [3] -12.2% | [4] -22.2% | [5] 1.95% | [6] -8.05%

COc1ccc2nc(NC(=O)C(=O)C(C#N)c3ccc(CC#N)cc3)sc2c1 (stereo not given)
inactive: [1] -4.3% | [2] 11.4% | [3] 4.5% | [4] -4.85% | [5] 0.15% | [6] -5.75%

CC(N)(Cc1c[nH]c2ccccc12)C(=O)O (stereo not given)
inactive: [1] -13.3% | [2] -43.5% | [3] -16.1% | [4] -26.9% | [5] -15.8% | [6] -19.4%

C=C(Nc1ccc(OC)cc1OC)C(=O)Cc1cccc[n+]1[O-]
inactive: [1] 6.25% | [2] -2.45% | [3] -10.5% | [4] -2.4% | [5] -3.4% | [6] -8.8%

O=C(Sc1ccccn1)c1ccccc1
inactive: [1] 4.15% | [2] -14.3% | [3] -18.4% | [4] -8.05% | [5] -21.6% | [6] -37.1%

O=C(O)CS(=O)(=O)c1nc2ccccc2[nH]1
inactive: [1] -27.3% | [2] 20.6% | [3] -7.75% | [4] -57.6% | [5] 10.8% | [6] -14.8%

COc1ccc(/C=C/C(=O)c2ccccc2)cc1
inactive: [1] 25.7% | [2] -18.1% | [3] -12.6% | [4] 2.25% | [5] -28.9% | [6] 4.9%

CCOC(=O)c1ccc(C(=O)OCC)n1-c1cc2cc(c1)CSCc1cc(cc(-n3c(C(=O)OCC)ccc3C(=O)OCC)c1)CSC2
inactive: [1] -26.2% | [2] -30.1% | [3] -20.9% | [4] 16.6% | [5] -13.8% | [6] -5.15%

CCC1CCC(CC)C1OC(C)=O (stereo not given)
inactive: [1] -31.1% | [2] -27.7% | [3] -12.3% | [4] -26.4% | [5] -28.7% | [6] -21.6%

NCCCc1ccc(C(=O)O)cc1
inactive: [1] -23.8% | [2] 1.85% | [3] -0.5% | [4] -40.2% | [5] 5.85% | [6] 7.75%

C=C(CCC(Cl)C(COS(=O)(=O)c1ccc(C)cc1)OC(CCCO[Si](c1ccccc1)(c1ccccc1)C(C)(C)C)OCC)[Si](C)(C)C (stereo not given)
active: [5] 73%
inactive: [1] 68.2% | [2] 65.7% | [3] 60.6% | [4] 69.1% | [6] 58.4%

CC(C)OC(=O)Oc1ccccc1Cl
inactive: [1] -18.5% | [2] -21.1% | [3] -13.6% | [4] -6.9% | [5] -3.35% | [6] -22.4%
